Legend:
[1] = biological target: T1, Serine/threonine-protein kinase 3 (Homo sapiens) (UniProt Q13188); conditions: at 1 µM
T1 sequence (whole entry): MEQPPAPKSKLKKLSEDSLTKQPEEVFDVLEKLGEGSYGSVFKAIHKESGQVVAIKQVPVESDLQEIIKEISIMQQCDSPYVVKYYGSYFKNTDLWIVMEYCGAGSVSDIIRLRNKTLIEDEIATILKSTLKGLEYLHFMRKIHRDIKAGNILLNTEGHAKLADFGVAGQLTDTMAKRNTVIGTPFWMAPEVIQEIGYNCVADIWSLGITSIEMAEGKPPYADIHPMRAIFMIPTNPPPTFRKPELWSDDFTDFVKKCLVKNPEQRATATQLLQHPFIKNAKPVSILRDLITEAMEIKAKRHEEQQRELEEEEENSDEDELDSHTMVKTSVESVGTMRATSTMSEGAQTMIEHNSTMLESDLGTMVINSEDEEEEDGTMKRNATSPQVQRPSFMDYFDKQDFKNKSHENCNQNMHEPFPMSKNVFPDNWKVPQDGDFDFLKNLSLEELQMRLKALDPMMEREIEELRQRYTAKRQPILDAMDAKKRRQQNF

[2] = biological target: T1, Serine/threonine-protein kinase 3 (Homo sapiens); conditions: at 10 µM
[3] = biological target: Serine/threonine-protein kinase 24 (Homo sapiens) (UniProt Q9Y6E0); conditions: at 1 µM
Chain of Serine/threonine-protein kinase 24 (Homo sapiens) (Q9Y6E0 whole entry, looked up): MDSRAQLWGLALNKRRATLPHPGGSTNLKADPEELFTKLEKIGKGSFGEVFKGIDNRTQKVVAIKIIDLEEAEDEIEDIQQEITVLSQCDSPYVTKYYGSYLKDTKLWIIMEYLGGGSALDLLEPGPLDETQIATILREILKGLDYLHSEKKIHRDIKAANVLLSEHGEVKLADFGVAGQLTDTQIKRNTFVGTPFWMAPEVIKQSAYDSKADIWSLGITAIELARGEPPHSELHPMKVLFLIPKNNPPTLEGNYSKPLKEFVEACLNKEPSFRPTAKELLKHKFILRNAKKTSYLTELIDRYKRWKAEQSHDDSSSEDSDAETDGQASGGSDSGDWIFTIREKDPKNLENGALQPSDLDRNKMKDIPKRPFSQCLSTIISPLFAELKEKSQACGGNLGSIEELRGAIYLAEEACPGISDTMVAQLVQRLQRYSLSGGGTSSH

[4] = biological target: Serine/threonine-protein kinase 24 (Homo sapiens) (UniProt Q9Y6E0); conditions: at 10 µM
[5] = biological target: T2, Tyrosine-protein kinase Mer (Homo sapiens) (UniProt Q12866); conditions: at 1 µM
T2 sequence (whole entry): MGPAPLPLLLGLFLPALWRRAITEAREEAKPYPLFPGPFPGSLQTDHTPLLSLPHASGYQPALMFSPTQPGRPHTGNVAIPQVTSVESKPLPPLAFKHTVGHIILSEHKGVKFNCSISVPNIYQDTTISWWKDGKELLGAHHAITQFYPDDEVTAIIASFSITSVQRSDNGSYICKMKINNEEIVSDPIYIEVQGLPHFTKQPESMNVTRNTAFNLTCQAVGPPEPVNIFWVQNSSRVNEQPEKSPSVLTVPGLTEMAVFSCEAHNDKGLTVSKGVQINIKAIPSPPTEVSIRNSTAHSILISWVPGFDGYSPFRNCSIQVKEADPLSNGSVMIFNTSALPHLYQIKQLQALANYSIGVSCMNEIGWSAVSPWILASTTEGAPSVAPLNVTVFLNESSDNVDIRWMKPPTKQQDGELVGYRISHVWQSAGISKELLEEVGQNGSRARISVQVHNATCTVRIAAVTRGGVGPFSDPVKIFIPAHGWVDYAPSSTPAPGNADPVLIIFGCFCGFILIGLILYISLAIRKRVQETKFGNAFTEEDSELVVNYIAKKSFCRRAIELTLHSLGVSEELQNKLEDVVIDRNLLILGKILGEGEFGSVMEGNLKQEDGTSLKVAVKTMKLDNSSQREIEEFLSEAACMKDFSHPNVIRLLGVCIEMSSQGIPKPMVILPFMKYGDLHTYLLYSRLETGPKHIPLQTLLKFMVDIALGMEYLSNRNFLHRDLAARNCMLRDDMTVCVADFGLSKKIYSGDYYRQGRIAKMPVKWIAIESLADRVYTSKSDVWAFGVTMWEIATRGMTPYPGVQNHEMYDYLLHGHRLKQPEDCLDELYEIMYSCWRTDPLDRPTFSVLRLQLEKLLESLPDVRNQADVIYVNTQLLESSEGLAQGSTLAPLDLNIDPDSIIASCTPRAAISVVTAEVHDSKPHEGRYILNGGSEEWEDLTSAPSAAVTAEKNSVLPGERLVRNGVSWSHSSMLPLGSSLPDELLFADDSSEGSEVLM

[6] = biological target: T2, Tyrosine-protein kinase Mer (Homo sapiens); conditions: at 10 µM
[7] = biological target: Hepatocyte growth factor receptor (Homo sapiens) (UniProt P08581); conditions: at 1 µM
Chain of Hepatocyte growth factor receptor (Homo sapiens) (P08581 whole entry): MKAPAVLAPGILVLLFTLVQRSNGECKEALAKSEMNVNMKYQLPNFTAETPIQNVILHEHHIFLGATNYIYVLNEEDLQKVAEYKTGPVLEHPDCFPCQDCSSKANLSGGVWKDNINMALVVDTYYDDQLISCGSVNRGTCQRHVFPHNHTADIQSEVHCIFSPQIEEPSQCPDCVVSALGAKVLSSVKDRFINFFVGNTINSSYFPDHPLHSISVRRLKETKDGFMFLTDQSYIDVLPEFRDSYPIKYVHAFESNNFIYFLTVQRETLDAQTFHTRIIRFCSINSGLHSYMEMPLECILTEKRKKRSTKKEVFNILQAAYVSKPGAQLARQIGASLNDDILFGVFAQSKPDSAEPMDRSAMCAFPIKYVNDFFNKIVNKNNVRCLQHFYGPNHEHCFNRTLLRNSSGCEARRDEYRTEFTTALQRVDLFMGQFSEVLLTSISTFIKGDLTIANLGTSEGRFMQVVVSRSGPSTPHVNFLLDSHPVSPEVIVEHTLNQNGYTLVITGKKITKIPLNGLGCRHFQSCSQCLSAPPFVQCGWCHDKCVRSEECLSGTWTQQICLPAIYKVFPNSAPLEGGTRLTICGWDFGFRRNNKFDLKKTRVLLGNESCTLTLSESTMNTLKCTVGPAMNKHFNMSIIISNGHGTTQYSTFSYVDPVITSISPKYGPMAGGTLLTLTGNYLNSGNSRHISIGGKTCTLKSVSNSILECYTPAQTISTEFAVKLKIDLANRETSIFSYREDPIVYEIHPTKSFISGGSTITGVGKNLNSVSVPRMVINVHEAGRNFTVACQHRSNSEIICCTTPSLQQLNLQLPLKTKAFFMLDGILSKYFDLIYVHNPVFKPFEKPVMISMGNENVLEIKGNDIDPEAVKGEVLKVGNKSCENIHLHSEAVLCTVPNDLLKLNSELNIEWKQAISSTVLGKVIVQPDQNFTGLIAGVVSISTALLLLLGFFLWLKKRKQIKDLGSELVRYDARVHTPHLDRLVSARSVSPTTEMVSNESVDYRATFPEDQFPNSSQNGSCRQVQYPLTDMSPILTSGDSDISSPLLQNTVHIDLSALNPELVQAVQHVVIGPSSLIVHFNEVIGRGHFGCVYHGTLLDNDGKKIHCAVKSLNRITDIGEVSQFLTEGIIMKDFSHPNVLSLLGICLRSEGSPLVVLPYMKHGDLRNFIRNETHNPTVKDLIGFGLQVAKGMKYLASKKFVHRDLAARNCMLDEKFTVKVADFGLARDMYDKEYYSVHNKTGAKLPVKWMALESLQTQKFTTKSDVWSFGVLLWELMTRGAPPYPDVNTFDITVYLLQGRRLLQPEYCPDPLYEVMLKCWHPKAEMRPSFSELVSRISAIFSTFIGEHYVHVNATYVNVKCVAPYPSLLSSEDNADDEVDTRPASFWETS

[8] = biological target: Hepatocyte growth factor receptor (Homo sapiens) (UniProt P08581); conditions: at 10 µM
[9] = biological target: MAP kinase-interacting serine/threonine-protein kinase 2 (Homo sapiens) (UniProt Q9HBH9); conditions: at 1 µM
Chain of MAP kinase-interacting serine/threonine-protein kinase 2 (Homo sapiens) (Q9HBH9 whole entry, looked up): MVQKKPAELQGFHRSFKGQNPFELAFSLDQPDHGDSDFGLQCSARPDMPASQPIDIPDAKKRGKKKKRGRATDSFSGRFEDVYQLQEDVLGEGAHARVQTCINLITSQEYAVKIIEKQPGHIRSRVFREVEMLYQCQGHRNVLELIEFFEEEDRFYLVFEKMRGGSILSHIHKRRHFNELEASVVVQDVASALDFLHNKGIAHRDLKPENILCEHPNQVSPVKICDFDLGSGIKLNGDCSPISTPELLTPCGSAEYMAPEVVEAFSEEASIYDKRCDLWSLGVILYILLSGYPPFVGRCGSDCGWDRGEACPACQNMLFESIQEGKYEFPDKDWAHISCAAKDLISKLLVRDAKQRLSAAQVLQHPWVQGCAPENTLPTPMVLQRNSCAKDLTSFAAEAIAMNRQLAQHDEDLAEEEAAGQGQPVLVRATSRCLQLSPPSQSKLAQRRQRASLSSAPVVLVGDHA

[10] = biological target: MAP kinase-interacting serine/threonine-protein kinase 2 (Homo sapiens) (UniProt Q9HBH9); conditions: at 10 µM

SMILES	residual activity [1] [%]	residual activity [2] [%]	residual activity [3] [%]	residual activity [4] [%]	residual activity [5] [%]	residual activity [6] [%]	residual activity [7] [%]	residual activity [8] [%]	residual activity [9] [%]	residual activity [10] [%]
Nc1cccc(-c2cc3c(Oc4cccc(O)c4)ncnc3[nH]2)c1	99	69	65	23	81	35	63	22	68	20
COc1cc2ncnc(Nc3ccc(O)c(Br)c3)c2cc1OC	97	70	54	43	69	16	86	72	10	6
Cc1cccc(-c2[nH]c(C(C)(C)C)nc2-c2ccc3c(c2)OCO3)n1		94	79	72	107	97				
Cc1cc(Nc2nc(-c3ccccc3)nc3ccccc23)n[nH]1	55	11	59	10	19	1	94	65		61
O=C1Nc2cc(Br)ccc2/C1=C1/Nc2ccccc2/C1=N\O	10	5	62	70	26	4	118	97	62	77
c1ccc(-c2n[nH]c3c2oc2ccccc23)cc1			66	67	95	70	87	70	80	24
Cn1cc(/C=C2\C(=O)Nc3ccc(S(N)(=O)=O)cc32)c2ccccc21	27	6	69	63	22	16	84		80	72
O=C1NC(=O)c2cc(Nc3ccc(F)cc3)c(Nc3ccc(F)cc3)cc21	100	68	68	54	105	93	89	59	106	86
O=c1c2ccccc2[nH]c(=S)n1CCN1CCC(=C(c2ccc(F)cc2)c2ccc(F)cc2)CC1	120	93	71	69	106	88	136	89	112	103
Nc1n[nH]c2nnc(-c3c(-c4ccccc4)nn4ccccc34)cc12	79	91		15	86	57	78	88	96	101
N#CC(C#N)=C(N)/C(C#N)=C/c1ccc(O)cc1			71	67				138		50
Cc1cncc2cccc(S(=O)(=O)N3CCCN(C(=O)CN)C[C@H]3C)c12			61	71	79	21	84	123		72
COc1cc2ncnc(Nc3ccc(Oc4ccccc4)cc3)c2cc1OC	96	80	111	124	53	38			52	16
CN(C)c1ccc(/C=C2\C(=O)Nc3ccccc32)cc1	108		66	49	51	36	112	107	107	95
Cc1ccc(S(=O)(=O)/C=C/C#N)cc1	99	95	86	88	101	108	96	123	98	101
O=Nc1c(-c2c(O)[nH]c3ccccc23)[nH]c2ccccc12	6	0	42	10	-2	-3	86	13	62	18
COc1cc2ncnc(N3CCN(C(=O)Nc4ccc(Oc5ccccc5)cc4)CC3)c2cc1OC	98	86	98	117	97	60	114		92	64
O=[N+]([O-])c1ccc(-c2nc(-c3ccc(F)cc3)c(-c3ccncc3)[nH]2)cc1	110	99	83	82	101	107	128	98	109	106
CC#CC(=O)Nc1cc2c(Nc3ccc(F)c(Cl)c3)ncnc2cn1	103	94	71	75	107	94	111	84	101	90

SMILES	residual activity [1] [%]	residual activity [2] [%]	residual activity [3] [%]	residual activity [4] [%]	residual activity [5] [%]	residual activity [6] [%]	residual activity [7] [%]	residual activity [8] [%]	residual activity [9] [%]	residual activity [10] [%]
CC[n+]1c(/C=C/N(C)c2ccccc2)n(-c2ccccc2)c2ccc(-c3nc4ccccc4s3)cc21	109	71	78	79	113	48	97	74	104	63
O=C1Nc2ccc(Br)cc2/C1=C\c1cc2c([nH]1)CCCC2	46	61		77	68	45	104	144	108	102
CC(=O)c1ccc(N2CCOCC2)cc1O			70	71					105	96
NC(=O)c1ccc2[nH]c(-c3ccc(Oc4ccc(Cl)cc4)cc3)nc2c1	100	74	79	82	95	95	128	101	61	19
COc1cc2ncc(-c3ccccc3)nc2cc1OC		100	65	71		62	92	68		
Cn1nc2c3c(cccc31)C(=O)c1ccccc1-2	97		74	69	53	21		84	81	72
CCN(CC)C(=O)c1ccc(Nc2nc(OCC3CCCCC3)c3nc[nH]c3n2)cc1	66	7	63	16	15	0	45	9		44
Nc1ccc2ncnc(NCCc3ccc(Oc4ccccc4)cc3)c2c1	100	72	99	72	95	62	124	80	105	74
CC(=O)O/N=C1\C(=C2\C(=O)Nc3cc(Br)ccc32)Nc2ccccc21	65	18	85	74	39	6	89	81	101	92
CCN(CC)CCCCN1c2ccccc2Oc2ccc(Cl)cc21	118	112	85	99	110	62	128	108	107	84
N#Cc1cnc2cnc(NCc3cccnc3)cc2c1Nc1ccc(F)c(Cl)c1	42	4	27	15					98	79
COc1cc2ncnc(Nc3ccc(NC(=O)c4ccccc4)cc3)c2cc1OC		95	90		108	59	88	23	98	57
CN(C)CCCn1cc(C2=C(c3c[nH]c4ccccc34)C(=O)NC2=O)c2ccccc21	73	17	27	7	60	11		58		
CNc1cc2c(Nc3cccc(Br)c3)ncnc2cn1	103	88	76	86	96	84	89	73	21	12
CCOc1cc2ncnc(Nc3cccc(Br)c3)c2cc1OCC	103	71	61	47	84	31	58	33	21	7
N#CCCc1ccc2c(c1)-c1[nH]c3ccc([N+](=O)[O-])cc3c1CC(=O)N2	27	7	37	12					72	42
c1ccc2c(-c3ccncc3)c[nH]c2c1	103	81	61	69	100	73		68	35	9
Cn1cnc2cc3c(Nc4cccc(Br)c4)ncnc3cc21	98	92	78	80	79	58	85	68	26	13
